# Out of some 2,100 compounds screened, about 210 (10%) were called active. Not shown: some 53% with an inconclusive outcome. Calls come from the whole dose curve; as a rule, active = well fitted inhibition curve with a large enough effect; inconclusive = small, poorly fitted or top-dose-only effect, or effect the other way; inactive = no such curve, though single readings can be large or run the other way. The list shows a part of the results. Where a call stands in place of a potency, no number is given.
# Assay: IN Cell qHTS Assay for Inhibitors of the mTORC1 Signaling Pathway in MEF (Tsc2-/-, p53-/-) Cells: Sytravon; note: nearly all actives have a fitted effect of over 60% in size
# Details: phospho-rpS6 immunofluorescence, 24 h; series mostly up to 38.3 µM
# How it was run: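 Immunofluorescence of rpS6 phosphorylation (Ser235/236) in mouse embryonic fibroblasts lacking Tsc2 and p53, after 24 h compound exposure; Hoechst-normalized signal imaged, each well scored as % active cells relative to rapamycin (7.5 nM) and DMSO controls.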
# Potency is the fitted concentration of half-maximal effect.
row,Structure (SMILES),Potency
1,O=C(Nc1ccc(Cl)c(C(F)(F)F)c1)c1ccc2c(c1)CCN2S(=O)(=O)c1ccccc1,inactive
2,Cc1cc(Cl)ccc1NC(=O)CN1C(=O)C(=O)c2ccccc21,2.07 µM (active)
3,COc1ccccc1Nc1nn2c(=O)c3ccc(C(=O)NCCC4=CCCCC4)cc3nc2s1,inactive
4,Cc1ccccc1OCC(O)Cn1c(=N)n(CCN2CCCCC2)c2ccccc21 (centres undefined),5.85 µM (active)
5,COc1ccccc1Nc1c2c(nc3ccc(NC(=O)c4ccc(OC)c(OC)c4)cc13)CCCC2,1.65 µM (active)
6,CC(C)Oc1ccccc1-c1nc(SCC(=O)c2ccc(F)cc2)n[nH]1,inactive
7,CCCNC(=O)C1CCN(Cc2cc3ccccc3n2Cc2ccccc2)CC1,inactive
8,O=c1c2ccccc2n(Cc2c(F)cccc2Cl)c(=O)n1Cc1ccccc1,inactive
9,CCc1ccc(NC(=O)c2cc(S(=O)(=O)NC3CCCC3)ccc2F)cc1,inactive
10,Cc1ccccc1CN1C(=O)C(O)(CC(=O)c2ccccc2)c2cc(Cl)ccc21 (centres undefined),inactive
11,COC(=O)c1sccc1S(=O)(=O)N(CC(=O)Nc1ccc(C)cc1)c1ccccc1,inactive
12,COc1ccc(NC(=O)C2CCC(CNS(=O)(=O)c3ccc(Br)s3)CC2)cc1OC (centres undefined),inactive
13,CCOc1ccccc1NC(=O)Cn1c(=O)n(CCC(=O)NCc2ccc3c(c2)OCO3)c(=O)c2ccccc21,4.65 µM (active)
14,COc1ccccc1C(=O)Nc1sc(Nc2ccccc2)nc1C(N)=O,18.5 µM (active)
15,CCC1=Nc2cc(C(=O)NC3CCC(C)CC3)ccc2Sc2ccc(C)cc21 (centres undefined),inactive
16,Cc1cc(-c2ccc(C)c(S(=O)(=O)N3CCOc4ccc(Cl)cc43)c2)on1,inactive
17,COc1ccccc1NC(=O)CSc1nnc2c(n1)[nH]c1ccccc12,inactive
18,COc1cc(-c2nc(-c3ccccc3)c(-c3ccc(Br)cc3)[nH]2)cc(OC)c1O,inactive
19,Cn1ncc2c(NCc3cccc(Cl)c3)ncnc21,inactive
20,CC1CCN(S(=O)(=O)c2ccc3nc(Nc4cccc(F)c4)ccc3c2)CC1,inactive

row,Structure (SMILES),Potency
1,Cc1ccc(Sc2c(C)nn(C(=O)COc3ccccc3)c2C)cc1,6.56 µM (active)
2,CCOC(=O)C1=C(C)NC(=O)NC1c1cn(-c2ccccc2)nc1-c1ccc(OC(C)C)cc1 (centres undefined),inactive
3,Cc1ccccc1CS(=O)(=O)c1ncc(Cl)c(C(=O)Nc2nnc(C(C)C)s2)n1,13.1 µM (active)
4,Cc1ccc(NCc2cc3cc4c(cc3n(CC(=O)Nc3ccc(C)cc3)c2=O)OCCO4)cc1,4.65 µM (active)
5,CSc1ccc(CCNC(=O)CCn2c(=O)c3cccn3c3ccc(F)cc32)cc1,inactive
6,COc1ccc(N2CCN(Cc3nc(-c4ccc(C)cc4)no3)CC2)cc1,inactive
7,Cc1ccccc1Cn1nnc2c(=O)[nH]c(C3CCN(C(=O)c4ccccc4Cl)CC3)nc21,inactive
8,CC1CCN(C(=O)CN2c3ccc(C(C)C)cc3-c3ccccc3S2(=O)=O)CC1,inactive
9,CC1CCN(S(=O)(=O)c2ccc3nc(Nc4cccc(C(F)(F)F)c4)ccc3c2)CC1,inactive
10,COc1cc(C2CC(=O)c3c([nH]c(C(=O)OC4CCCCC4)c3C)C2)cc(OC)c1OC (centres undefined),inactive
11,CCS(=O)(=O)c1ncc(Cl)c(C(=O)Nc2c(C(=O)Nc3cccc(C)c3)oc3ccccc23)n1,inactive
12,COc1ccc(-c2nc3cc(NC(=O)Cc4ccc(Cl)cc4)ccc3o2)cc1OC,3.29 µM (active)
13,COc1ccc(-c2cc(C(F)(F)F)nc(S(C)(=O)=O)n2)cc1,11.7 µM (active)
14,Brc1ccc(CNCCCSc2nnnn2-c2ccccc2)cc1,inactive
15,CCCN1C(=O)c2[nH]nc(-c3ccccc3O)c2C1c1cccc(OCc2ccccc2)c1 (centres undefined),inactive
16,COc1ccc(-c2ccc3c(N)c(C(=O)Nc4cccc(C)c4)sc3n2)cc1,13.1 µM (active)
17,COc1ccc(-c2ccc(CNc3ccc4[nH]c(=O)[nH]c4c3)o2)cc1Cl,inactive
18,COc1cccc(-c2cc(C(=O)Nc3ccn(Cc4ccc(C)cc4)n3)no2)c1,inactive
19,CCN(CC)CCNC(=O)c1ccc(-n2c(-c3ccccc3)cc3c2CCCC3)cc1,inactive
20,CN(C)c1ccc(NC(=O)Cn2cc(S(=O)(=O)Cc3ccccc3Cl)c3ccccc32)cc1,10.4 µM (active)

row,Structure (SMILES),Potency
1,Cc1ccc(-n2c(SCc3nc(-c4ccccc4C)no3)nnc2-c2ccncc2)cc1C,inactive
2,Cc1cccc(-n2ncc3c(Nc4c(C)cc(C)cc4C)ncnc32)c1,3.69 µM (active)
3,Cc1cccc(C)c1NC(=O)Cn1c(=O)n(CCC(=O)NCc2ccccc2Cl)c(=O)c2sccc21,inactive
4,COc1ccc(NC(=O)c2c(C)oc3ccc(O)c(CN4CCCCCC4)c23)cc1,inactive
5,Cc1ccc(/C=C(\C#N)C(=O)Nc2ccc(Br)cc2)o1,inactive
6,CC(=O)N1CCOc2cc(S(=O)(=O)Nc3c(C)cccc3C(C)C)c(Cl)cc21,inactive
7,Cc1cc(C)cc(OCC(=O)Nc2ccc(-c3nc4ncccc4o3)cc2C)c1,inactive
8,COc1ccc(N2CCN(CCCNC(=O)c3cc(Nc4ccccc4OC)nc4ccccc34)CC2)cc1,inactive
9,CCCCC(=O)Nc1nnc(S(=O)(=O)N2CCCCCC2)s1,inactive
10,CCOc1ccc(-n2c(-c3ccccc3)c(C)n3c4c(=O)n(C)c(=O)n(C)c4nc23)cc1,inactive
11,Cc1ccc(-n2c(SCC(=O)Nc3cccc(Cl)c3)nc3n[nH]c(C)c3c2=N)cc1,inactive
12,CCS(=O)(=O)c1ncc(Cl)c(C(=O)N2CCN(c3ccc(OC)cc3)CC2)n1,4.65 µM (active)
13,CCCN1C(=O)C(O)(CC(=O)c2ccc(C(C)C)cc2)c2ccccc21 (centres undefined),inactive
14,CCS(=O)(=O)N1CC(=O)N(c2ccc(Cl)cc2C)C(C)(C(=O)NC2CCCCC2)C1 (centres undefined),inactive
15,COC(=O)COc1ccc(-c2nnc(Nc3ccc(O)cc3)c3ccccc23)cc1,inactive
16,COc1ccc(OC)c(Nc2ncnc3c2cnn3-c2cccc(Cl)c2)c1,inactive
17,CCCCN1C(=O)C(O)(c2c(C)[nH]c3ccccc23)c2cc(Br)ccc21 (centres undefined),inactive
18,COc1ccc(OC)c(NC2=C(c3ccccc3)C(=O)c3ccccc32)c1,inactive
19,COc1ccc(-c2nc(SCC(=O)Nc3ccc4c(c3)OCCO4)c(-c3ccc(F)cc3)[nH]2)cc1,inactive

# — PubChem BioAssay AID504465 (National Center for Advancing Translational Sciences (NCATS), 2011)
